# According to PubChem BioAssay (NCATS):
# Values without a mark were called inactive. Results filed as inconclusive are left out. Entries that show only a call come without a potency. The source made the active and inactive calls. Unless noted, calls follow the shape of the dose curve; as a rule, active = well fitted curve in the direction sought with a large enough effect; inconclusive = small, poorly fitted or top-dose-only effect, or another doubt; inactive = no such curve, though single readings can be large; an effect the other way counts as inactive or inconclusive.
# Key:
# [1] = biological target: Ubiquitin carboxyl-terminal hydrolase 1 (Homo sapiens) (UniProt O94782); experiment: Inhibitors of USP1/UAF1: Pilot qHTS (AID 504865); conditions: purified USP1/UAF1, Ub-rhodamine cleavage fluorescence; series mostly up to 114 µM; also: nearly all actives have a fitted effect of over 35% in size; also: potency is read from the fitted curve at half-maximal effect
# Outline: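 Deubiquitinase activity followed as kinetic rhodamine fluorescence release from 150 nM Ub-Rho. 1 nM USP1/UAF1 with compound, after 15 min room-temperature preincubation, in HEPES pH 7.8 buffer containing TCEP, EDTA, BSA and Tween-20.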
# [2] = biological target: Thyrotropin-releasing hormone receptor (Homo sapiens) (UniProt P34981); experiment: qHTS for Small Molecule Agonists and Allosteric Enhancers of Human TRH Receptor: Validation Screen for Agonists (AID 493127;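 active = calcium activation more than 3 SD above the typical response in the agonist read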;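 also: intracellular calcium rise by fluo-8 fluorescence before TRH EC20 addition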); conditions: TRH receptor agonist cell assay; at 2 µM; active compounds read high
# Outline: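 Compounds are added by online pintool to dye-loaded TRHR cells while fluorescence is recorded every second. A rise in calcium signal during the agonist read marks activation; a later 10 nM TRH addition (EC20) serves the separate enhancer mode.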
# [3] = biological target: Galactokinase (Homo sapiens) (UniProt P51570); experiment: qHTS Validation Assay for Inhibitors of Human Galactokinase (GALK) (AID 493189); conditions: purified human GALK enzyme activity, qHTS 7-point titration; series mostly up to 57.5 µM
# Outline: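 Inhibition was measured as remaining ATP, detected by luciferase luminescence after a 1 h room-temperature reaction. Final conditions: 5 nM GALK, 100 uM galactose, 35 uM ATP, pH 8.0 HEPES buffer.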
# [4] = Validation screen for small molecules that induce DNA re-replication in SW480 colon adenocarcinoma cells (AID 504364); conditions: DNA re-replication phenotype (high-content imaging); series mostly up to 46.1 µM
# Outline: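 Image-based qHTS: compounds were incubated with SW480 cells for 48 hr, nuclei stained with Hoechst, and per-nucleus fluorescence intensity scanned to flag cells with excess DNA content.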
# [5] = biological target: DNA dC->dU-editing enzyme APOBEC-3G (Homo sapiens) (UniProt Q9HC16); experiment: qHTS for inhibitors of Vif-A3G interactions: Validation (AID 588379); conditions: Vif-A3G protein interaction assay; series mostly up to 46.1 µM
# Outline: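 Yellow fluorescence (Ex 488, Em 500-530) of Vif-coexpressing HeLa A3G-eYFP cells, scanned by Acumen cytometer, reports blocked A3G degradation. Cells plated at 700/well overnight at 37 deg C before compound addition, then a further overnight compound incubation at 37 deg C.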
# Ubiquitin carboxyl-terminal hydrolase 1 (Homo sapiens), sequence (O94782 whole entry, looked up): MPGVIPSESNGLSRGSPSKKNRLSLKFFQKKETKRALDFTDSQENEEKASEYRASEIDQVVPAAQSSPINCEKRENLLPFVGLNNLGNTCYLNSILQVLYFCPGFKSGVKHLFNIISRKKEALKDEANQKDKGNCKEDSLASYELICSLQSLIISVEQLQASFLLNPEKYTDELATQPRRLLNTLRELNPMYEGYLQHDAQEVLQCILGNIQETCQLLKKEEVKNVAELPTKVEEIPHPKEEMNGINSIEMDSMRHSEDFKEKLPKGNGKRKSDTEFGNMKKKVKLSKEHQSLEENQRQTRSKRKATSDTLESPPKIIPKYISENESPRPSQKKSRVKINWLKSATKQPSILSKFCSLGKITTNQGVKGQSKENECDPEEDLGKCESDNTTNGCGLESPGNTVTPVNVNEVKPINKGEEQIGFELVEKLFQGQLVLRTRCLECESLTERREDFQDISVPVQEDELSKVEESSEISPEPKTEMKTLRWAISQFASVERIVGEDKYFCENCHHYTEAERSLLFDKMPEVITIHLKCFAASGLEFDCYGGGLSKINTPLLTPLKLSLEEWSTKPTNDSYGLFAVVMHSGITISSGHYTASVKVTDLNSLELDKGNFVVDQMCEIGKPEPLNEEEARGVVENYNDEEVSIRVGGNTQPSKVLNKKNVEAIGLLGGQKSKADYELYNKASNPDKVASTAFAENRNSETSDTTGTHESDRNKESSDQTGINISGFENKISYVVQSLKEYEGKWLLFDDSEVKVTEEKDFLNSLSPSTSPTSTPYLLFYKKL
# Galactokinase (Homo sapiens), sequence (P51570 whole entry, looked up): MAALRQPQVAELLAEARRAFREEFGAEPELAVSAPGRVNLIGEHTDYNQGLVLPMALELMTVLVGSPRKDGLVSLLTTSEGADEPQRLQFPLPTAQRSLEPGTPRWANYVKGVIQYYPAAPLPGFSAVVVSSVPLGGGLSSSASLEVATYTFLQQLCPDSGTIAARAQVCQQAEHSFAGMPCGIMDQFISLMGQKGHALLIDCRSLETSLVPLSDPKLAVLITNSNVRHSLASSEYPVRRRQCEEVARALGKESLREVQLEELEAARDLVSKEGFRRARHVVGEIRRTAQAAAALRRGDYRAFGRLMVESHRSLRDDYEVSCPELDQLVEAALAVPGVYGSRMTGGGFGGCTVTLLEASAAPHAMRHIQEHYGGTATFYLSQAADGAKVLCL
# Thyrotropin-releasing hormone receptor (Homo sapiens), sequence (P34981 whole entry, looked up): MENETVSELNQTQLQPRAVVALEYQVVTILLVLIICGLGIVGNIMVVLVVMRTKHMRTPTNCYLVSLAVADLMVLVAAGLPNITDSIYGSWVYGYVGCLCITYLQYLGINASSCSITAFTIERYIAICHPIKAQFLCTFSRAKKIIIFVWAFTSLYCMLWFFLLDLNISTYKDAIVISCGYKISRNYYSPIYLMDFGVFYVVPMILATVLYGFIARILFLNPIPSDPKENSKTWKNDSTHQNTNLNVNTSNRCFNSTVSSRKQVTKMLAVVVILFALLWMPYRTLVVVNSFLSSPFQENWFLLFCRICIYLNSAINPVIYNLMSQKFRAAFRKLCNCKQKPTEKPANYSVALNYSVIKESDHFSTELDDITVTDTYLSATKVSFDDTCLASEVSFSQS
# DNA dC->dU-editing enzyme APOBEC-3G (Homo sapiens), sequence (Q9HC16 whole entry, looked up): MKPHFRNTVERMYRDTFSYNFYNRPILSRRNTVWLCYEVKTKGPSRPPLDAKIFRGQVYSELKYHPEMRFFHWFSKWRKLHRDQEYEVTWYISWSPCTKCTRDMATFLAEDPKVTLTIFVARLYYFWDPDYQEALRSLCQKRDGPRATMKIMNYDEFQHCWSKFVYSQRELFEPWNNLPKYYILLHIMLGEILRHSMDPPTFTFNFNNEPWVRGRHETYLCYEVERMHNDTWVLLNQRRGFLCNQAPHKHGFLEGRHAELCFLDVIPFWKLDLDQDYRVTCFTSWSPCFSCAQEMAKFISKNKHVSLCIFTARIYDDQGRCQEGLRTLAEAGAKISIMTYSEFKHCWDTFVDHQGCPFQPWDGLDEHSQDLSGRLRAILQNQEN
smiles,measurement,setting,value
O=C1CCC(c2ccccc2)(C2CCN(Cc3ccccc3)CC2)C(=O)N1 (stereo unspecified),Potency,[1],inactive
Cc1cc(=O)c(C(=O)N[C@@H](C(=O)N[C@@H]2C(=O)N3C(C(=O)O)=C(CSc4nnnn4C)CS[C@H]23)c2ccc(O)cc2)c[nH]1,Potency,[1],inactive
COc1ccc(/C=N/NC(=O)c2ccncc2)c(C(=O)O)c1OC,Potency,[1],inactive
CCN(CC)CCC(=O)N1c2ccccc2Sc2ccc(Cl)cc21,Potency,[1],inactive
C[C@H](O)CN(C)C,Potency,[1],inactive
Cc1ncc(C[n+]2csc(CCOP(=O)(O)OP(=O)(O)O)c2C)c(N)n1,Potency,[1],inactive
CC(=O)Oc1cc(C(F)(F)F)ccc1C(=O)O,Potency,[1],inactive
COc1ccc(-c2noc(CC(=O)O)c2-c2ccc(OC)cc2)cc1,Potency,[1],inactive
Cc1ncc(C[n+]2csc(CCOP(=O)(O)O)c2C)c(N)n1,Potency,[1],inactive
CC(=O)Nc1ccc(OC(=O)c2ccccc2O)cc1,Potency,[1],inactive
CC1CC(O)CC(C)(C)C1 (stereo unspecified),Potency,[1],inactive
CCOC(=S)SSC(=S)OCC,Potency,[1],inactive
C[C@]12CCC(=O)C[C@@H]1CC[C@@H]1[C@@H]2CC[C@]2(C)C=CC[C@@H]12,Potency,[1],inactive
CCCCCCCCCCCCCCCCCC[N+](C)(C)CCC[Si](OC)(OC)OC,Potency,[1],inactive
Cc1c(C)c2c(c(C)c1OC(=O)CCC(=O)O)CC[C@@](C)(CCC[C@H](C)CCC[C@H](C)CCCC(C)C)O2,Potency,[1],35.5 µM (active)
CCCCCCCCCC(=O)NO,Potency,[1],inactive
C[C@@](Cc1ccc(O)c(O)c1)(NN)C(=O)O,activation,[2],0.562%
same,outcome,[3],inactive
same,outcome,[4],inactive
same,outcome,[5],inactive
CO/N=C(\C(=O)N[C@@H]1C(=O)N2C(C(=O)[O-])=C(C[n+]3cccc4c3CCC4)CS[C@H]12)c1csc(N)n1,Potency,[1],inactive
